# Measured values: PubChem BioAssay (EPA / NIEHS)
# Results filed as inconclusive are left out. The source made the active and inactive calls. How the source made its calls: active means hit-call score of the fitted dose curve at least 0.9, where 1 is the maximum; inconclusive means response in the unintended direction; inactive means score below 0.9.
# Test: ACEA_ER_80hr: ACEA Biosciences xCELLigence Real-Time Cell Analysis on Estrogen Receptor Agonism for Proliferation (AID 2282667)
# Conditions: T47D proliferation, impedance (xCELLigence), 80 h
# How it was run: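 Estrogen-driven proliferation is captured as electrode impedance in T47D cells 80 h after compound addition. Test articles ran at 8 concentrations, 1:4 dilutions from 100 uM final, in two replicate plates.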
Compound,outcome,AC50
CCCCCCCCCCCCCC(=O)OCC,inactive,
C=C(C)C(=O)OCCC[Si](OC)(OC)OC,inactive,
O=C(O)c1cccc(Cl)n1,inactive,
c1ccc(-c2nn[nH]n2)cc1,,26.1 nM (active)
Cc1ccncc1,inactive,
Cc1cc(N)n(-c2ccccc2)n1,inactive,
C1CCCNCC1,inactive,
O=[N+]([O-])c1cc(N(CCO)CCO)ccc1NCCO,inactive,
CC(=O)c1ccc(O)cc1,inactive,
[Cu+],inactive,
CC(=O)c1ccc2ccccc2c1,inactive,
OC[C@H]1O[C@@H](O[C@H]2[C@H](O)[C@@H](O)[C@H](O)O[C@@H]2CO)[C@H](O)[C@@H](O)[C@H]1O,inactive,
CC(C)(C)C1CCC(O)CC1 (configuration not stated),inactive,
CCC(=O)OCC=Cc1ccccc1,,10500 nM (active)
CC1=CCC(C(C)C)=CC1,inactive,
COC(=O)c1cccc(C(=O)OC)c1,inactive,
CCCCCC1C(=O)CCC1CC(=O)OC (configuration not stated),,50000 nM (active)
S=c1[nH][nH]c(=S)s1,,2680 nM (active)
CC(=O)Nc1cc(S(=O)(=O)O)cc2cc(S(=O)(=O)O)c(N=Nc3ccccc3)c(O)c12,inactive,

Compound,outcome,AC50
O=C(Nc1cccc(Cl)c1)OCC#CCCl,inactive,
CNC(=C[N+](=O)[O-])NCCSCc1ccc(CN(C)C)o1,inactive,
CN1CCc2cccc3c2[C@H]1Cc1ccc(O)c(O)c1-3,inactive,
COc1ccc(C(C)=O)cc1,,26.7 nM (active)
C=CC(C)(CCC=C(C)C)OC(=O)CC (configuration not stated),inactive,
CC(=O)OC(C)(C)C1CC=C(C)CC1 (configuration not stated),inactive,
CC(C)Cc1ccc(C(C)C(=O)O)cc1 (configuration not stated),inactive,
O=C(O)c1cc(C(=O)O)c(C(=O)O)cc1C(=O)O,inactive,
C1COCO1,inactive,
CC(=O)OC(C)(C)C,inactive,
Cc1cc(O)c2c(c1)C(=O)c1cc(O)cc(O)c1C2=O,,493 nM (active)
O=C(C=Cc1ccccc1)OCCCc1ccccc1,inactive,
CN(C)c1ccc(C=O)cc1,inactive,
CCOc1ccc(NC(C)=O)cc1,inactive,
CCCCOCC(C)OCC(C)O (configuration not stated),inactive,
Cc1ccc(C(C)(C)O)cc1,inactive,
CC1(C)CC(=O)CC(C)(C)N1,inactive,
C1=COCCC1,inactive,
